This passage reports inhibition results from ChEMBL document CHEMBL1961873, “Compounds: GSK PKIS; Assays: Nanosyn kinase panel” (2012).

The structures appear in SMILES notation.

In test [1] the target is Fibroblast growth factor receptor 4 (Homo sapiens) (UniProt P22455). Particulars: at 1 µM.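 Also: reported figure is the averaged percent inhibition of FGFR4, from the GSK PKIS kinase screening panel.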
Test [2] addresses Tyrosine-protein kinase Fgr (Homo sapiens) (UniProt P09769). Particulars: at 0.1 µM.
Test [3] has the same target. Particulars: at 1 µM.
Test [4] has as its target Vascular endothelial growth factor receptor 1 (Homo sapiens) (UniProt P17948). Particulars: at 0.1 µM.
The target is the same in test [5]. Particulars: at 1 µM.
Test [6] has as its target Receptor-type tyrosine-protein kinase FLT3 (Homo sapiens) (UniProt P36888). Particulars: at 0.1 µM.
Test [7] shares this target. Particulars: at 1 µM.
Test [8] has as its system T1, Receptor-type tyrosine-protein kinase FLT3 (Homo sapiens), P36888 [D835Y].
T1 sequence (whole entry): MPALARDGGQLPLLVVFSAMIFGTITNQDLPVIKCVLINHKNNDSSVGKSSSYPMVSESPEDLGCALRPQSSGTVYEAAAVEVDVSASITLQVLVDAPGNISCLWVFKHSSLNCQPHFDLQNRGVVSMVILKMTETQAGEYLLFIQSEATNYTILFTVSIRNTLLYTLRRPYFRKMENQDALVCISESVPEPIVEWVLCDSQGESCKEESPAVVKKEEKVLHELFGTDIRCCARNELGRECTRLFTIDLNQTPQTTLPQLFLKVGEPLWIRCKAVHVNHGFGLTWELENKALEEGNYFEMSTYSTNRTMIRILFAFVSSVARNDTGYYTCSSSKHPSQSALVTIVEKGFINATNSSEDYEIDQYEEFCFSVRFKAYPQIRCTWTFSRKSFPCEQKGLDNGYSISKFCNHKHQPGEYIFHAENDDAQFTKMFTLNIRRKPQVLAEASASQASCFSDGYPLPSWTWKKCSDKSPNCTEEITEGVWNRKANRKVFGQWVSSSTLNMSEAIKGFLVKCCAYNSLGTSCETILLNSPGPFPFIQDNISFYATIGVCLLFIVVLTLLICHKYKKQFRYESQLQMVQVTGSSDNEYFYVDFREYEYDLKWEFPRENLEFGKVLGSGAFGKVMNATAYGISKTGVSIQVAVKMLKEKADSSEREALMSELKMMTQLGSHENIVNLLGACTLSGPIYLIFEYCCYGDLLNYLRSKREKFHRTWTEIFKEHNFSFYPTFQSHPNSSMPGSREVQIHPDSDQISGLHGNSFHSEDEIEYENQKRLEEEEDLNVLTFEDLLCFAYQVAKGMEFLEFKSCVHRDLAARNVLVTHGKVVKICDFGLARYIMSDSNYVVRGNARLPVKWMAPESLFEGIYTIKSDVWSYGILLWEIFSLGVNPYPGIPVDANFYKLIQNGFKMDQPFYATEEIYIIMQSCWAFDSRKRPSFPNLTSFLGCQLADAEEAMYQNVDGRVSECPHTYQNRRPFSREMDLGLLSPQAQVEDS
Particulars: at 0.1 µM.

Test [9] addresses Non-receptor tyrosine-protein kinase TYK2 (Homo sapiens) (UniProt P29597). Particulars: at 1 µM.
The target in test [10] is T2, Tyrosine-protein kinase receptor TYRO3 (Homo sapiens) (UniProt Q06418).
T2 sequence (whole entry): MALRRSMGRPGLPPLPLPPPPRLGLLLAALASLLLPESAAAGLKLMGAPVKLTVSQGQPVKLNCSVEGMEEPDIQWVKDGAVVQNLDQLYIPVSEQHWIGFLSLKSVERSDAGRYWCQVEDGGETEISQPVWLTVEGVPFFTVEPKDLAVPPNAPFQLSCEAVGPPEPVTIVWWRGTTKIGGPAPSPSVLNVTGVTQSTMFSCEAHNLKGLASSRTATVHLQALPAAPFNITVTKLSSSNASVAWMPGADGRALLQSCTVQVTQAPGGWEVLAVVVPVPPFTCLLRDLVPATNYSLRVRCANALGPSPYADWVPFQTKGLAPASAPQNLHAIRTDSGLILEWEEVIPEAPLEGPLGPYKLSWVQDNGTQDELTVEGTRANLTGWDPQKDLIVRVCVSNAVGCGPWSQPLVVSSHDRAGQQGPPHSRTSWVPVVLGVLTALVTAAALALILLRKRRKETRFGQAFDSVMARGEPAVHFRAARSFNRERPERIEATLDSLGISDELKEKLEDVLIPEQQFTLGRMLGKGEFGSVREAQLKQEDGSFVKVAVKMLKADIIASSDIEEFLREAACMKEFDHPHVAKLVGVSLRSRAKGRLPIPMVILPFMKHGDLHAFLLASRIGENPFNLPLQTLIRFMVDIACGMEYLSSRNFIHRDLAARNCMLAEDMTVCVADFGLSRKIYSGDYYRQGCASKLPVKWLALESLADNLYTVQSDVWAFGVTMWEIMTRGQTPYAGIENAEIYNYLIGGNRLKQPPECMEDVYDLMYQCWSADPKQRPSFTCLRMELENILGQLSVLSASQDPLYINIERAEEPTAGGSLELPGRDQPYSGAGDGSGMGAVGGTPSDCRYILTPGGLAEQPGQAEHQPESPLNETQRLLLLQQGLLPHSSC
Particulars: at 0.1 µM.

Test [11] has as its target T2, Tyrosine-protein kinase receptor TYRO3 (Homo sapiens). Particulars: at 1 µM.
Test [12] has as its target Tyrosine-protein kinase Yes (Homo sapiens) (UniProt P07947). Particulars: at 0.1 µM.
Test [13] shares this target. Particulars: at 1 µM.
The target in test [14] is T3, Tyrosine-protein kinase ZAP-70 (Homo sapiens) (UniProt P43403).
T3 sequence (whole entry): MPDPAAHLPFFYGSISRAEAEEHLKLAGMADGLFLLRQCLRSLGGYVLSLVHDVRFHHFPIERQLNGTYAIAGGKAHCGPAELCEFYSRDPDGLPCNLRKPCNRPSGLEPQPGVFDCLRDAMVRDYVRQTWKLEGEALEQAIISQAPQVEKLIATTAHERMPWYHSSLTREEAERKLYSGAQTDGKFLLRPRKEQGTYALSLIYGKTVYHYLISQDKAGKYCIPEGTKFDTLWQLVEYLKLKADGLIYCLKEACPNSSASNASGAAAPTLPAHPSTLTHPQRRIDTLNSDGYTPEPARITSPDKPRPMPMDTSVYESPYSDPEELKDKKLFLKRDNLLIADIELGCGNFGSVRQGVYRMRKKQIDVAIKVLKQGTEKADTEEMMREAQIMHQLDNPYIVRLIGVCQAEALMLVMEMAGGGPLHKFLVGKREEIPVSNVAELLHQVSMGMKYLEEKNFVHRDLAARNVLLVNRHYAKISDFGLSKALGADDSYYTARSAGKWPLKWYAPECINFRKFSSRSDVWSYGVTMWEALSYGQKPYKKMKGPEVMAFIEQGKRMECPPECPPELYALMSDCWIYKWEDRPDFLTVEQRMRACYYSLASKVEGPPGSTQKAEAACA
Particulars: at 0.1 µM.

Test [15] addresses T3, Tyrosine-protein kinase ZAP-70 (Homo sapiens). Particulars: at 1 µM.
For test [16], the target named is Serine/threonine-protein kinase B-raf (Homo sapiens) (UniProt P15056). Particulars: at 0.1 µM.
Test [17] has the same target. Particulars: at 1 µM.
Test [18] relates to Serine/threonine-protein kinase B-raf (Homo sapiens), P15056 [V600E]. Particulars: at 0.1 µM.
Test [19] has the same test system. Particulars: at 1 µM.
For test [20], the target named is RAF proto-oncogene serine/threonine-protein kinase (Homo sapiens) (UniProt P04049). Particulars: at 0.1 µM.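 Also: values are mean CRAF kinase inhibition from profiling of the GSK Published Kinase Inhibitor Set.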
RAF proto-oncogene serine/threonine-protein kinase (Homo sapiens), sequence (P04049 whole entry): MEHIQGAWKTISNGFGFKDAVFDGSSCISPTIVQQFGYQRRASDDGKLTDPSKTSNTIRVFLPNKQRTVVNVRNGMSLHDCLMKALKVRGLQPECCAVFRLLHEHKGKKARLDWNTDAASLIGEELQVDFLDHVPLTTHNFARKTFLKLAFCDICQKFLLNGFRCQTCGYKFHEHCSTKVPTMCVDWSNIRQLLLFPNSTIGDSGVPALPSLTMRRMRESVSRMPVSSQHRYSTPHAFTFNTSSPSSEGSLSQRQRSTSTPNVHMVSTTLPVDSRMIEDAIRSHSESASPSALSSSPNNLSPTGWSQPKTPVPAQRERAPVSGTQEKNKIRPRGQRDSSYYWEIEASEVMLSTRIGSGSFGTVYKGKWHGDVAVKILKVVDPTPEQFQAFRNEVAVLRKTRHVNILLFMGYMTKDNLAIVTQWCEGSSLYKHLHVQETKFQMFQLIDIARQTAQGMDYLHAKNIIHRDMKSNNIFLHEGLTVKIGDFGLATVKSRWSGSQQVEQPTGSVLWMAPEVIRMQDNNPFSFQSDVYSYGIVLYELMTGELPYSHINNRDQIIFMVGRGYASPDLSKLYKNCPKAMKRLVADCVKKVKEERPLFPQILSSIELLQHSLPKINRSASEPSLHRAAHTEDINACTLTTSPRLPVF

Fibroblast growth factor receptor 4 (Homo sapiens), sequence (P22455 22-802 limits assumed): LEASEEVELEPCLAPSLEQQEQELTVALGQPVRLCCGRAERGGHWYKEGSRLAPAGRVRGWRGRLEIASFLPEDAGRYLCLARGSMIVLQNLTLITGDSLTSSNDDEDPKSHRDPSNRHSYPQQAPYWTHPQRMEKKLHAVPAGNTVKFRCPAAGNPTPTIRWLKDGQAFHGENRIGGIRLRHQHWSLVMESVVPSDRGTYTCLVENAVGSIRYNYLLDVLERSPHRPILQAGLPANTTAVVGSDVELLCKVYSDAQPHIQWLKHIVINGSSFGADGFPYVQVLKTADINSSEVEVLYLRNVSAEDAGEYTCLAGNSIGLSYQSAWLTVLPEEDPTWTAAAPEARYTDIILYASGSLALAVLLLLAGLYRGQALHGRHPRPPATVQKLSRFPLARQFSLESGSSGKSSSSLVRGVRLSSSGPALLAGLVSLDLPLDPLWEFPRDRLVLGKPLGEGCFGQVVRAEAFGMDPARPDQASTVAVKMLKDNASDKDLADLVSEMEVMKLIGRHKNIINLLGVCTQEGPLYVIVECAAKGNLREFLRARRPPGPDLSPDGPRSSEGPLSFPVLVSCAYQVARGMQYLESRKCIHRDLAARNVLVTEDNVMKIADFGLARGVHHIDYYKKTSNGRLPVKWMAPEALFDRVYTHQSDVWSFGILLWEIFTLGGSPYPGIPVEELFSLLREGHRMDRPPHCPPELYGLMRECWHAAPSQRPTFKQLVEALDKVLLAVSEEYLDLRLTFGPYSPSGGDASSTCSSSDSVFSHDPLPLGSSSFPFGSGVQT
Serine/threonine-protein kinase B-raf (Homo sapiens), sequence (P15056 whole entry): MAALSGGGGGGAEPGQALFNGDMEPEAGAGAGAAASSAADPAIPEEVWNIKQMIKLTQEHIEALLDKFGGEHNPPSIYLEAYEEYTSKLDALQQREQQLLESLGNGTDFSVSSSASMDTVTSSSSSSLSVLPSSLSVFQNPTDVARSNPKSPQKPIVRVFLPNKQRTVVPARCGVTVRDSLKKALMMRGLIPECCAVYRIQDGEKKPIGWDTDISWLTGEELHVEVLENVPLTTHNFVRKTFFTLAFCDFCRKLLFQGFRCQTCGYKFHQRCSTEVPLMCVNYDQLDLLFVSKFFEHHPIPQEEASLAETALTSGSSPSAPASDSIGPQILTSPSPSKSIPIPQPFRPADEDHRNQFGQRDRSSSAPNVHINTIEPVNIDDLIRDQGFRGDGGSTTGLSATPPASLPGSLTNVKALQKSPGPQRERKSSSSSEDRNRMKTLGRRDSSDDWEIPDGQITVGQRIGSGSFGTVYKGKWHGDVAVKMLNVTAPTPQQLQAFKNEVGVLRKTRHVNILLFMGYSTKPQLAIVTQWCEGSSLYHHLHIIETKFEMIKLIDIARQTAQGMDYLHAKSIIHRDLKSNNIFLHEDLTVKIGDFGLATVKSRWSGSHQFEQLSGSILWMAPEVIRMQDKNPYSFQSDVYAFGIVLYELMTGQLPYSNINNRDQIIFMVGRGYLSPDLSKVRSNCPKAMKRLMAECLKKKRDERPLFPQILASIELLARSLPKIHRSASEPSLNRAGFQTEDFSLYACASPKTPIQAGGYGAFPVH
Tyrosine-protein kinase Yes (Homo sapiens), sequence (P07947 2-543 limits assumed): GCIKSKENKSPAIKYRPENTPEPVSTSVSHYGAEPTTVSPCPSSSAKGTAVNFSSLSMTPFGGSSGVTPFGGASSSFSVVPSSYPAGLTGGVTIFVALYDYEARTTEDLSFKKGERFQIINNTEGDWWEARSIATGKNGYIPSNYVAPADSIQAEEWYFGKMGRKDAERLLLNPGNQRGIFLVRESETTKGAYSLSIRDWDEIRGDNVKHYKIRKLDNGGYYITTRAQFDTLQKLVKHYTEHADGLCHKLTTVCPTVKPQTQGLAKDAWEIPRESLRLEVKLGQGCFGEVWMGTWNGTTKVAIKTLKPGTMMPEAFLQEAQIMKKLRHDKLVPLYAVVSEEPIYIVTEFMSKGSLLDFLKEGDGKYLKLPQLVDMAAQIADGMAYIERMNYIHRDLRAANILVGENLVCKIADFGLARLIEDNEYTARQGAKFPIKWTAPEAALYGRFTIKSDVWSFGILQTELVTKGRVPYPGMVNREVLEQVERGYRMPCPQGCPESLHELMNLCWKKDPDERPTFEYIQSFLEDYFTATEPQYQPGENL
Non-receptor tyrosine-protein kinase TYK2 (Homo sapiens), sequence (P29597 whole entry): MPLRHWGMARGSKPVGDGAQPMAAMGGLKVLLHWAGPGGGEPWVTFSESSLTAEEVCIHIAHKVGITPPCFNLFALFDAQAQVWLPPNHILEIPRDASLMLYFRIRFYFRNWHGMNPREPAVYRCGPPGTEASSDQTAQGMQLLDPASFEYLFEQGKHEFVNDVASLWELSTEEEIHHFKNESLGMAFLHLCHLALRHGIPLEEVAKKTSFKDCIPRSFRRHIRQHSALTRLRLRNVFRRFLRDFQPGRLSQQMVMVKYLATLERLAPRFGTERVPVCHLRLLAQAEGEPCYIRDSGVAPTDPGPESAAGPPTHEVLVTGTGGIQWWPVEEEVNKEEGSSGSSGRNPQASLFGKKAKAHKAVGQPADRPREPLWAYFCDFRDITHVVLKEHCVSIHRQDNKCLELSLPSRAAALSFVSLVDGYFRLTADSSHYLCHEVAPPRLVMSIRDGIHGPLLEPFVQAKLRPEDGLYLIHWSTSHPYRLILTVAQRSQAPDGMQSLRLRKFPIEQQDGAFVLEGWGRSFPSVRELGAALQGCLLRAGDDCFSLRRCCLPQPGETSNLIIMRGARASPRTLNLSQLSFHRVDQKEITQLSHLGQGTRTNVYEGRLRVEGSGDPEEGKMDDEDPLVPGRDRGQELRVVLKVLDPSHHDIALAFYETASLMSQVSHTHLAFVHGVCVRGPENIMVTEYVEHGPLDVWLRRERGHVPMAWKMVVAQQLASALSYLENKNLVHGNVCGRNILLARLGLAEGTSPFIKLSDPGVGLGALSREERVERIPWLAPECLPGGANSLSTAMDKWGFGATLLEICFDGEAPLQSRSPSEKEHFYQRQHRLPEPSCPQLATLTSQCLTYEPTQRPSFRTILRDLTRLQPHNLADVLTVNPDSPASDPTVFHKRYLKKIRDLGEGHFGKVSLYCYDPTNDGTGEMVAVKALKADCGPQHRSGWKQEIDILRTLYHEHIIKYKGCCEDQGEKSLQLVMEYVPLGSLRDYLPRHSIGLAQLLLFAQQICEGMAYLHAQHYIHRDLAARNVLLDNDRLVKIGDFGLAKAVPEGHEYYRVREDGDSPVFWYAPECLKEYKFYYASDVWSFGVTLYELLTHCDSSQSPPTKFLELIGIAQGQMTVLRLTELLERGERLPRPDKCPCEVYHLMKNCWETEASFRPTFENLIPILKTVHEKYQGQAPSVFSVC
Tyrosine-protein kinase Fgr (Homo sapiens), sequence (P09769 2-529 limits assumed): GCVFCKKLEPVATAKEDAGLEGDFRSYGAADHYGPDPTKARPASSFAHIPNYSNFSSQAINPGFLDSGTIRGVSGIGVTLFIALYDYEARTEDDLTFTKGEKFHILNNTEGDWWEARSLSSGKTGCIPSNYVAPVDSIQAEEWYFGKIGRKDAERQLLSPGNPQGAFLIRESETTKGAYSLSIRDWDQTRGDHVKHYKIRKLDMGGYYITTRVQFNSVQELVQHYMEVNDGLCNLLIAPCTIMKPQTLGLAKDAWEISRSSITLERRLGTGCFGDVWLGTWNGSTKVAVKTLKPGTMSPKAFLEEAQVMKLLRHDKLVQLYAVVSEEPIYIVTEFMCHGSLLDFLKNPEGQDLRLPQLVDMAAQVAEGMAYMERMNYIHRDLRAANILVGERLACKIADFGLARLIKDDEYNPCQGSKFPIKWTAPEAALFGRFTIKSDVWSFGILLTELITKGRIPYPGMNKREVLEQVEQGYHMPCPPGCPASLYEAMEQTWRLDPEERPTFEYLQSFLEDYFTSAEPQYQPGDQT
Serine/threonine-protein kinase B-raf (Homo sapiens), P15056 [V600E], sequence (P15056 whole entry V600E): as the sequence (P15056 whole entry) above, with V600E counted along it

Broadly, the inhibition is the drop in the measured response relative to a control, in per cent. On to `COc1cc(Nc2nccc(Nc3ccc4c(C)n[nH]c4c3)n2)cc(OC)c1OC`, for which the inhibition in [1] worked out at 2.48%; in [2], 18.2%; in test [3], 57.5%; in test [4] it was 38.3%; in [5], 88%; in test [6], 57.8%. Also, the inhibition was 90.3% in test [7]; 52.4% in test [8]; 33.3% in test [9]; 5.01% in [10]; 27.9% in test [11]; 28.4% in test [12]. The inhibition in [13] turned out to be 70.7%; in [14] it was 9.11%; in test [15], 32.7%; in test [16], 1.16%; in [17], 9.2%; in [18] it was 2.09%. The inhibition was 7% in test [19] and -7.99% in [20].
Consider `CC1=C(C(=O)Nc2cc(Cl)c3[nH]ncc3c2)C(c2ccc(C(F)(F)F)cc2)CC(=O)N1` (stereo not given), for which the inhibition in test [1] is 2.25%; in test [2], 2.78%; in test [3], 4.88%; in test [4] it was -0.55%; in test [5] it was -1.53%; in test [6], 1.66%. Moreover, the inhibition in test [7] is 3.1%; in test [8], -4.83%; in test [9], -1.04%; in [10] it was 3.7%; in test [11] it was 5.41%; in test [12] it was 6.96%. The inhibition in test [13] is 27.4%; in test [14] it was 3.23%; in test [15] it was 3.9%; in test [16], 9.34%; in [17], 35.7%; in test [18] it was 10.2%. Besides, the inhibition was 35.6% in test [19] and 0.78% in test [20].
As for `CCc1nn2ncccc2c1-c1ccnc(NC2CC2)n1`, the inhibition worked out at 1.27% in test [1]; 3.49% in test [2]; 3.74% in test [3]; 0.02% in test [4]; 2.1% in test [5]; 3.16% in test [6]. In addition, the inhibition is 3.41% in test [7]; -7.04% in test [8]; 2.1% in test [9]; -0.14% in test [10]; 3.06% in [11]; 1.2% in test [12]. The inhibition in [13] was 6.6%; in test [14], 1.02%; in test [15] it was -2.31%; in [16], 2.93%; in [17], 4.97%; in [18] it was 3.84%. The inhibition was 3.79% in test [19] and 0.39% in test [20].
Regarding `CCn1c(-c2nonc2N)nc2c(C#CC(C)(C)O)ncc(OC3CCNCC3)c21`, the inhibition in test [1] is -1.22%; in test [2] it was 1.43%; in [3] it was 4.57%; in test [4], 5.67%; in test [5] it was 16.4%; in [6], 3.32%. The inhibition was 3.82% in [7]; 1.56% in [8]; -1.36% in [9]; 2.05% in test [10]; 2.44% in test [11]; 1.38% in [12]. In addition, the inhibition in test [13] worked out at 5.89%; in [14], 0.49%; in test [15], 1.77%; in [16], 3.57%; in [17] it was 6.35%; in test [18] it was 4.12%. The inhibition in [19] came out at 3.02%; in test [20], 8.75%.
Regarding `O=C(Nc1n[nH]c2cc(-c3ccc(F)cc3)ccc12)C1CC1`, the inhibition in test [1] was 1.06%; in [2], 1.35%; in [3] it was 9.07%; in test [4], -0.63%; in test [5] it was 0.79%; in [6] it was 1.99%. In addition, the inhibition was 3.69% in test [7]; -0.06% in test [8]; -3.58% in test [9]; 4% in [10]; 13.5% in test [11]; 1.98% in test [12]. In addition, the inhibition in test [13] was 6.64%; in test [14], 1.71%; in [15], 3.64%; in test [16], 4.3%; in [17], 5.73%; in test [18], 4.48%. The inhibition in [19] came to 5.12%; in [20], 1.6%.
For `Cc1cccc2c1NC(=O)/C2=N\Nc1ccc(S(N)(=O)=O)cc1`, the inhibition in [1] is 1.63%; in test [2], 0.52%; in test [3], 4.37%; in test [4] it was -0.48%; in test [5], -0.65%; in test [6], 2.88%. Further, the inhibition in [7] is 8.43%; in test [8], 3.4%; in test [9], -0.5%; in [10], 3.05%; in [11] it was 1.39%; in test [12], 0.81%. For the same compound, the inhibition is -0.24% in test [13]; 2.59% in [14]; 2.59% in [15]; 3.47% in test [16]; 4.79% in test [17]; 2.89% in [18]. The figures for the inhibition in [19] and in test [20] were 3.31% and -3.52%, respectively.
With `CCn1c(-c2nonc2N)nc2c(C#CC(C)(C)O)nc(OC[C@H](N)c3ccccc3)cc21`, the inhibition in test [1] was 2.04%; in test [2], 0.69%; in [3] it was 5.54%; in test [4] it was 6.07%; in test [5], 30.4%; in test [6] it was 2.64%. Besides, the inhibition in test [7] was 2.43%; in [8], -0.59%; in [9] it was -3.88%; in test [10] it was 0.23%; in test [11], 1.88%; in test [12], 2.49%. Further, the inhibition in test [13] is 7.77%; in test [14], 0.59%; in test [15], -2.5%; in [16] it was 1.18%; in test [17] it was 5.43%; in test [18], 1.68%. In addition, the values for the inhibition in [19] and in test [20] were 2.41% and -2.29%, respectively.
